Data published in PubChem BioAssay.
Where “and” joins values, the source holds several entries; their conditions need not be identical. Equal values may be shown once.

How the values were obtained:
[1] = tested on: Botulinum neurotoxin type F light chain protease (Clostridium botulinum); experiment: Botulinum neurotoxin type F light chain protease inhibition, multiplex microsphere flow cytometry, validation set (AID 588459); settings: multiplex microsphere protease substrate cleavage assay, at 10 µM, active compounds read high
[2] = molecular target: Botulinum neurotoxin type A (Clostridium botulinum) (UniProt P0DPI0); experiment: BoNT/A light chain protease inhibitors, biochemical, multiplex microsphere flow cytometry, validation set (AID 588460); settings: at 10 µM, active compounds read high
[3] = molecular target: Lethal factor (Bacillus anthracis) (UniProt P15917); experiment: Lethal factor protease inhibitors, Bacillus anthracis, multiplex microsphere cleavage assay, validation set (AID 588461); settings: flow cytometry, at 10 µM, active compounds read high

Measured: inhibition

CC(=O)O[C@H]1CC[C@H]2[C@@H]3CCc4cc(O)ccc4[C@H]3CC[C@]12C
inactive: [1] -3.4% | [2] -0.9% | [3] -2.4%

O=C(OCCNC(=O)c1ccc2ccccc2n1)c1ccc(F)cc1
inactive: [1] 1.8% | [2] -0.7% | [3] 4.4%

N/C(=N\OC(=O)/C=C/c1ccccc1)c1ccc(Br)cc1
inactive: [1] -3.1% | [2] -0.1% | [3] 2.5%

CCOc1ccc(NC2OC(C)C(O)C(O)C2O)c([N+](=O)[O-])c1 (centres undefined)
inactive: [1] 3.1% | [2] -0.7% | [3] 11.5%

COc1ccc(N2CCN(C(=S)NCc3ccccc3)CC2)cc1
inactive: [1] 2.4% | [2] -0.6% | [3] 2.2%

CC(NC(=O)c1ccc(OC2CCN(Cc3ccccn3)CC2)cc1)c1ccccc1 (centres undefined)
inactive: [1] 2.8% | [2] 0.5% | [3] 3.4%

O=C(O)C1CSC(c2ccco2)N1 (centres undefined)
inactive: [1] -2.3% | [2] -2.5% | [3] -0.8%

CCOc1ccc(N2C(=O)CC(NCCNc3ccc([N+](=O)[O-])cn3)C2=O)cc1 (centres undefined)
inactive: [1] 0.9% | [2] 1.6% | [3] -3.4%

COCCCN1C(=O)C(=O)/C(=C(/O)c2ccc3c(c2)CC(C)O3)C1c1cccnc1 (centres undefined)
inactive: [1] -3% | [2] -2.1% | [3] 3.5%

COc1ccc(C2C(=O)c3ccccc3C2=O)cc1
inactive: [1] 0.5% | [2] -0.4% | [3] -3.8%

COc1cccc(OC2OC3COC(C)(C)OC3C(O)C2NC(C)=O)c1 (centres undefined)
inactive: [1] -0.8% | [2] 0.2% | [3] 0.5%

CC(C)Cn1c(=S)[nH]c2cc(C(=O)O)ccc2c1=O
inactive: [1] -4.3% | [2] -0.4% | [3] -0.6%

Cc1ccnc(NS(=O)(=O)c2ccc(N)cc2)n1
inactive: [1] 5.2% | [2] -0.3% | [3] -1.5%

O=c1[nH]c(=O)n(C2CCCO2)cc1F (centres undefined)
inactive: [1] -5.7% | [2] -0.7% | [3] 1.8%

COC(=O)C1=C(C)N(C)C(=S)NC1c1ccc(Cl)cc1 (centres undefined)
inactive: [1] -0.7% | [2] -0.5% | [3] -4%

CC(C)C[C@H](NC(=O)NC(C)C)C(=O)O
inactive: [1] 1.1% | [2] 0% | [3] 2.9%

CCCCC[C@H](O)/C=C/C1=C(CCCCCCC(=O)O)C(=O)CC1
inactive: [1] -0.6% | [2] -0.5% | [3] 2.4%

CN(CCCN1CCOCC1)Cc1cn(C)nc1-c1ccccc1F
inactive: [1] 0% | [2] -0.8% | [3] -6.1%

CC(=O)c1c[nH]c2ccc(C)cc2c1=O
inactive: [1] -1.7% | [2] -0.6% | [3] -1.2%

CCOC(=O)c1oc2cc(O)cc(C)c2c(=O)c1-c1cscn1
inactive: [1] 1.4% | [2] 1.8% | [3] -2.6%

C[C@H](NC(=O)Nc1ccccc1F)C(=O)O
inactive: [1] -3.8% | [2] -0.3% | [3] -3.2%

COc1ccc(NC(=O)C2C(=O)N(CCO)C3(C)CC2c2ccccc2O3)cc1 (centres undefined)
inactive: [1] 0.1% | [2] 1.3% | [3] -1.3%

COc1ccc(C2(CCN=Cc3ccc(N(C)C)cc3)CCOC(C)(C)C2)cc1 (centres undefined)
inactive: [1] 9.1% | [2] 1.6% | [3] -2%

CN1[C@@H](CC(=O)c2ccccc2)CCC[C@H]1C[C@H](O)c1ccccc1
inactive: [1] 3.2% | [2] -1% | [3] -2.2%

COc1ccc(C(=O)Nc2ccccc2C(=O)NC(Cc2c[nH]c3ccccc23)C(=O)O)cc1 (centres undefined)
inactive: [1] -0.8% | [2] 0.5% | [3] 0%

COc1cccc2c1OCC1COc3c(c(=O)n(C)c(=O)n3C)C21 (centres undefined)
inactive: [1] 1.5% | [2] 0.5% | [3] 0.2%

O=C(CCN1CCC(c2ccccc2)C1)c1ccc2c(c1)OCCO2 (centres undefined)
inactive: [1] 4.6% | [2] -0.2% | [3] -1.8%

Cc1ccc2c(c1)C(C)(C)[C@]1(C)NC(=O)CCN21
inactive: [1] -1.8% | [2] -0.2% | [3] 0%

O=C(O)C[C@@H](O)C(=O)O
inactive: [1] 0.4% | [2] -0.4% | [3] -1.2%

S=C(NCc1ccccc1)NCc1cccc(CNC(=S)NCc2ccccc2)c1
inactive: [1] -0.9% | [2] 0.7% | [3] -2.4%

NC(=O)c1cnccn1
inactive: [1] 0.4% | [2] 0.7% | [3] 5.7%

C#C[C@]1(O)CC[C@H]2[C@@H]3CCc4cc(O)ccc4[C@H]3CC[C@@]21C
inactive: [1] -3.8% | [2] -2.8% | [3] 6.8%

COc1cc(C(=S)N(C)C)ccc1O
inactive: [1] -3.2% | [2] -0.9% | [3] -2%

COc1ccc(C=O)c(OC)c1
inactive: [1] -0.3% | [2] -0.5% | [3] 0.2%

OCC(O)CN1CCN(c2ccccc2)CC1 (centres undefined)
inactive: [1] 1.1% | [2] 0.8% | [3] -2.7%

CSCCC(NC(=O)OC(C)(C)C)C(=O)Oc1ccc2c(=O)c(-c3ccc4c(c3)OCCO4)coc2c1 (centres undefined)
inactive: [1] -0.4% | [2] -0.4% | [3] -1.7%

CSCCC(NC(C)=O)C(=O)Oc1ccc2c3c(c(=O)oc2c1)CCCC3 (centres undefined)
inactive: [1] -3.3% | [2] -1.8% | [3] -1.8%

OC(CCN1CCCCC1)(c1ccccc1)C1CCCCC1 (centres undefined)
inactive: [1] 3.1% | [2] 1% | [3] 1%

Oc1[nH]c2ccccc2c1C1=NCCCC1
inactive: [1] 3.8% | [2] -0.1% | [3] -8.7%

Nc1cc(-c2ccncc2)c[nH]c1=O
inactive: [1] -3.2% | [2] -2% | [3] -5.1%

CCN(CC)c1ccc([C@H]2[C@@H]3CCCC[C@]3(O)CCN2CC(=O)NCc2ccco2)cc1
inactive: [1] -1.2% | [2] 0.9% | [3] -7.7%

COCCCNc1nc2c([nH]1)c(=O)[nH]c(=O)n2C
inactive: [1] 2.6% | [2] 1.1% | [3] 1.3%

O=C(c1ccccc1)N1CCN(C(=O)c2ccccc2)CC1
inactive: [1] -0.3% | [2] -0.7% | [3] -0.8%

c1ccc(CN(CC2=NCCN2)c2ccccc2)cc1
inactive: [1] 5.3% and 2.2% | [2] 1.1% and 0.4% | [3] -3.2% and 1.4%

Cc1ccc(N(CC2=NCCN2)c2cccc(O)c2)cc1
inactive: [1] -1.3% and 3.1% and -7.5% | [2] -1.3% and -1.2% and -1.7% | [3] -2.4% and -9.5% and -5.2%

Cc1nnc(SCC(=O)N2CCCC(C(=O)c3ccc(Cl)cc3)C2)o1 (centres undefined)
inactive: [1] 2.8% | [2] 0.9% | [3] -6.4%

Nc1nnc(-c2cccc(Cl)c2Cl)c(N)n1
inactive: [1] 1.3% | [2] 0.8% | [3] -5.9%

COc1ccc(CC(=O)N2CC3(C)CC2CC(C)(C)C3)cc1OC (centres undefined)
inactive: [1] -2.6% | [2] -1.4% | [3] -0.4%

CNc1nc(N(C)C)nc(N(C)C)n1
inactive: [1] 1.3% | [2] 0.7% | [3] -1.7%

COc1ccccc1C1C(C#N)=C(N)Oc2c1oc(CO)cc2=O (centres undefined)
inactive: [1] 1.9% | [2] -1% | [3] -5.1%

O=C(N/N=C\c1cc([N+](=O)[O-])ccc1N1CCOCC1)c1ccccn1
inactive: [1] -0.1% | [2] -1.3% | [3] 2.6%

COc1cc2c(cc1O)CC[C@@H]1[C@@H]2CC[C@]2(C)[C@@H](O)CC[C@@H]12
inactive: [1] -2.1% | [2] -2.2% | [3] -2.9%

CC(CCc1ccccc1)NCC(O)c1ccc(O)c(C(N)=O)c1 (centres undefined)
inactive: [1] -1% | [2] -1.4% | [3] 0.1%

O=C(/C=C/c1ccccc1)NC(=O)c1ccccc1O
inactive: [1] -4.2% | [2] -1.7% | [3] -5.7%

CC(C)NC(=O)c1ccc(C(C)C)cc1
inactive: [1] -2.3% | [2] -1.2% | [3] -2.8%

CC(NCCC(c1ccccc1)c1ccccc1)c1ccccc1 (centres undefined)
inactive: [1] -5.9% | [2] -1.1% | [3] 3.4%

COc1ccc2c(=O)c(-c3cnn(-c4ccccc4)c3)c(C)oc2c1
inactive: [1] -2.2% | [2] 0.9% | [3] 1.4%

COc1ccc(C2C(C#N)=C(N)Oc3cc(C)[nH]c(=O)c32)c(OC)c1OC (centres undefined)
inactive: [1] 1.9% | [2] 0.1% | [3] 0.8%

Cc1cc(C)c(NC(=O)NC(=O)C(Cl)(Cl)Cl)c(C)c1
inactive: [1] 2.9% | [2] 0.1% | [3] -3.8%

NCCc1cnc[nH]1
inactive: [1] 0.7% and 3.1% | [2] -1.5% | [3] 3.7%

CCOC(=O)c1ccc(NC(=S)NCCc2ccccc2F)cc1
inactive: [1] 4.9% | [2] 2.4% | [3] -2.3%

O=C(NC(CO)Cc1ccc([N+](=O)[O-])cc1)C(Cl)Cl (centres undefined)
inactive: [1] 0.6% | [2] -1.5% | [3] -1.4%

CC1(C)C(C=C(Cl)Cl)C1C(=O)N1CCN(Cc2ccccc2)CC1 (centres undefined)
inactive: [1] -0.6% | [2] 0.8% | [3] -5.5%
